# Measurements from the supplement of paper PMC8728848.
# Many of the other results were omitted from the sample, so the strongest signals are more common in it than they were.
# What was measured:
# Assay in all cases: glycan array binding signal (z-score within array); higher = stronger binding
# Details in all cases: glycan notation: IUPAC condensed, linker removed
# [1] = target: Fuc(a1-2)Gal(b1-3)GalNAc(a1-3)[Fuc(a1-2)]Gal(b1-4)GlcNAc
# Procedure, shortened: (§1)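 The binding signal is a Z-score computed within each array and averaged over linkers. Arrays of the same protein sequence at different concentrations or buffers were also averaged together. Data originate from 3228 arrays in the Consortium for Functional Glycomics database, kept only where the protein sequence was available.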
# [2] = target: Fuc(a1-2)Gal(b1-3)GlcNAc(b1-3)[Gal(b1-4)GlcNAc(b1-6)]Gal(b1-4)Glc
# Procedure, shortened: as §1
# [3] = target: Fuc(a1-2)Gal(b1-3)[Fuc(a1-4)]GlcNAc(b1-3)[Gal(b1-4)GlcNAc(b1-6)]Gal(b1-4)Glc
# Procedure, shortened: as §1
# [4] = target: Fuc(a1-2)Gal(b1-4)Glc6S
# Procedure, shortened: as §1
# [5] = target: Fuc(a1-2)Gal(b1-4)GlcNAc(b1-2)Man(a1-3)[Fuc(a1-2)Gal(b1-4)GlcNAc(b1-2)Man(a1-6)]Man(b1-4)GlcNAc(b1-4)GlcNAc
# Procedure, shortened: as §1
# [6] = target: Fuc(a1-2)Gal(b1-4)GlcNAc(b1-2)[Fuc(a1-2)Gal(b1-4)GlcNAc(b1-4)]Man(a1-3)[Fuc(a1-2)Gal(b1-4)GlcNAc(b1-2)Man(a1-6)]Man(b1-4)GlcNAc(b1-4)GlcNAc
# Procedure, shortened: as §1
# [7] = target: Fuc(a1-2)Gal(b1-4)GlcNAc(b1-3)Gal(b1-4)GlcNAc(b1-2)Man(a1-3)[Fuc(a1-2)Gal(b1-4)GlcNAc(b1-3)Gal(b1-4)GlcNAc(b1-2)Man(a1-6)]Man(b1-4)GlcNAc(b1-4)GlcNAc
# Procedure, shortened: as §1
# [8] = target: Fuc(a1-2)Gal(b1-4)GlcNAc(b1-3)Gal(b1-4)GlcNAc(b1-3)Gal(b1-4)GlcNAc
# Procedure, shortened: as §1
# [9] = target: Fuc(a1-2)Gal(b1-4)GlcNAc(b1-6)GalNAc
# Procedure, shortened: as §1
# [10] = target: Fuc(a1-2)[GalNAc(a1-3)]Gal(b1-4)GlcNAc(b1-3)Gal(b1-4)GlcNAc
# Procedure, shortened: as §1
# [11] = target: Fuc(a1-2)[GalNAc(b1-3)]Gal
# Procedure, shortened: as §1
# [12] = target: Fuc(a1-3)[Gal(b1-4)]Glc6S
# Procedure, shortened: as §1
# [13] = target: Fuc(a1-3)[Gal(b1-4)]GlcNAc
# Procedure, shortened: as §1
# [14] = target: Fuc(a1-3)[Gal3S(b1-4)]GlcNAc6S
# Procedure, shortened: as §1
# [15] = target: Gal(a1-3)[Gal(a1-4)]Gal(b1-4)GlcNAc
# Procedure, shortened: as §1
# [16] = target: Gal(a1-4)Gal(b1-4)Glc
# Procedure, shortened: as §1
# [17] = target: Gal(a1-4)GlcNAc
# Procedure, shortened: as §1
# [18] = target: Gal(a1-6)Glc
# Procedure, shortened: as §1
# [19] = target: Gal(b1-3)GalNAc(b1-4)Gal(b1-4)Glc
# Procedure, shortened: as §1
# [20] = target: Gal(b1-3)GlcNAc
# Procedure, shortened: as §1
# [21] = target: Gal(b1-3)[Fuc(a1-4)]GlcNAc
# Procedure, shortened: as §1
# [22] = target: Gal(b1-3)[Fuc(a1-4)]GlcNAc(b1-3)Gal(b1-3)[Fuc(a1-4)]GlcNAc
# Procedure, shortened: as §1
# [23] = target: Gal(b1-3)[Neu5Ac(a2-6)]GlcNAc(b1-4)Gal(b1-4)Glc
# Procedure, shortened: as §1
# [24] = target: Gal(b1-4)Glc6S
# Procedure, shortened: as §1
# [25] = target: Gal(b1-4)GlcNAc(b1-2)Man(a1-3)[Gal(b1-4)GlcNAc(b1-2)Man(a1-6)][Gal(b1-4)GlcNAc(b1-4)]Man(b1-4)GlcNAc(b1-4)[Fuc(a1-6)]GlcNAc
# Procedure, shortened: as §1
# [26] = target: Gal(b1-4)GlcNAc(b1-3)Gal(b1-4)GlcNAc(b1-2)[Gal(b1-4)GlcNAc(b1-3)Gal(b1-4)GlcNAc(b1-6)]Man(a1-6)[Gal(b1-4)GlcNAc(b1-3)Gal(b1-4)GlcNAc(b1-2)Man(a1-3)]Man(b1-4)GlcNAc(b1-4)[Fuc(a1-6)]GlcNAc
# Procedure, shortened: as §1
# [27] = target: Gal(b1-4)GlcNAc(b1-3)Gal(b1-4)GlcNAc(b1-3)Gal(b1-4)GlcNAc(b1-3)Gal(b1-4)GlcNAc(b1-3)Gal(b1-4)GlcNAc(b1-2)[Gal(b1-4)GlcNAc(b1-3)Gal(b1-4)GlcNAc(b1-3)Gal(b1-4)GlcNAc(b1-3)Gal(b1-4)GlcNAc(b1-3)Gal(b1-4)GlcNAc(b1-6)]Man(a1-6)[Gal(b1-4)GlcNAc(b1-3)Gal(b1-4)GlcNAc(b1-3)Gal(b1-4)GlcNAc(b1-3)Gal(b1-4)GlcNAc(b1-3)Gal(b1-4)GlcNAc(b1-2)Man(a1-3)]Man(b1-4)GlcNAc(b1-4)[Fuc(a1-6)]GlcNAc
# Procedure, shortened: as §1
# [28] = target: Gal4S6S(b1-4)GlcNAc
# Procedure, shortened: as §1
# [29] = target: GalNAc(a1-3)GalNAc(b1-3)Gal(a1-4)Gal(b1-4)GlcNAc
# Procedure, shortened: as §1
# [30] = target: GalNAc(b1-4)GlcNAc(b1-2)Man(a1-3)[GalNAc(b1-4)GlcNAc(b1-2)Man(a1-6)]Man(b1-4)GlcNAc(b1-4)GlcNAc
# Procedure, shortened: as §1
# [31] = target: GlcNAc(b1-2)[GlcNAc(b1-6)]Man(a1-6)[GlcNAc(b1-2)Man(a1-3)]Man(b1-4)GlcNAc(b1-4)GlcNAc
# Procedure, shortened: as §1
# [32] = target: GlcNAc(b1-3)Gal(b1-4)GlcNAc(b1-2)Man(a1-3)[GlcNAc(b1-3)Gal(b1-4)GlcNAc(b1-2)Man(a1-6)]Man(b1-4)GlcNAc(b1-4)[Fuc(a1-6)]GlcNAc
# Procedure, shortened: as §1
# [33] = target: GlcNAc(b1-3)Gal(b1-4)GlcNAc(b1-3)Gal(b1-4)GlcNAc(b1-2)Man(a1-3)[GlcNAc(b1-3)Gal(b1-4)GlcNAc(b1-3)Gal(b1-4)GlcNAc(b1-2)Man(a1-6)]Man(b1-4)GlcNAc(b1-4)[Fuc(a1-6)]GlcNAc
# Procedure, shortened: as §1
# [34] = target: GlcNAc(b1-3)Gal(b1-4)GlcNAc(b1-3)Gal(b1-4)GlcNAc(b1-3)Gal(b1-4)GlcNAc(b1-3)Gal(b1-4)GlcNAc(b1-2)Man(a1-3)[GlcNAc(b1-3)Gal(b1-4)GlcNAc(b1-3)Gal(b1-4)GlcNAc(b1-3)Gal(b1-4)GlcNAc(b1-3)Gal(b1-4)GlcNAc(b1-2)Man(a1-6)]Man(b1-4)GlcNAc(b1-4)[Fuc(a1-6)]GlcNAc
# Procedure, shortened: as §1
# [35] = target: GlcNAc(b1-3)Gal(b1-4)GlcNAc(b1-3)Gal(b1-4)GlcNAc(b1-3)GalNAc
# Procedure, shortened: as §1
# [36] = target: GlcNAc(b1-4)GlcNAc
# Procedure, shortened: as §1
# [37] = target: Neu5Ac(a2-3)Gal(b1-3)GlcNAc(b1-2)Man
# Procedure, shortened: as §1
# [38] = target: Neu5Ac(a2-3)Gal(b1-3)GlcNAc(b1-6)GalNAc
# Procedure, shortened: as §1
# [39] = target: Neu5Ac(a2-3)Gal(b1-4)GlcNAc(b1-3)GalNAc
# Procedure, shortened: as §1
# [40] = target: Neu5Ac(a2-3)Gal(b1-4)GlcNAc(b1-6)GalNAc
# Procedure, shortened: as §1
# [41] = target: Neu5Ac(a2-3)Gal(b1-4)[Fuc(a1-3)]GlcNAc(b1-3)GalNAc
# Procedure, shortened: as §1
# [42] = target: Neu5Ac(a2-3)GalNAc
# Procedure, shortened: as §1
# [43] = target: Neu5Ac(a2-6)Gal(b1-4)GlcNAc(b1-2)Man(a1-3)[Neu5Ac(a2-6)Gal(b1-4)GlcNAc(b1-2)Man(a1-6)]Man(b1-4)GlcNAc(b1-4)GlcNAc
# Procedure, shortened: as §1
# [44] = target: Neu5Ac(a2-6)Gal(b1-4)GlcNAc(b1-3)[Neu5Ac(a2-6)Gal(b1-4)GlcNAc(b1-6)]GalNAc
# Procedure, shortened: as §1
# [45] = target: Neu5Ac(a2-6)GalNAc(b1-4)GlcNAc6S
# Procedure, shortened: as §1
# [46] = target: Neu5Ac(a2-8)Neu5Ac(a2-8)Neu5Ac
# Procedure, shortened: as §1
# [47] = target: Neu5Ac(b2-6)GalNAc
# Procedure, shortened: as §1
# [48] = target: Neu5Gc(a2-3)Gal(b1-4)GlcNAc
# Procedure, shortened: as §1
binder,measurement,setting,value
Vd7LysM (Verticillium dahliae) (protein) RRGPEPKYPPAAGTSSYCSYWVDYEGDKSCSRVLEDNVVVLKDFARWNPTVGADCSGIKAGNSYCVEAFGEPEPIEVTTTTRAATTTTQPTATTTTFANGIATPQPTQSGMVTNCNKFHWIAEGVSCSQVISFQKITLADFVKWNPSVKSDCSGMWAGVNVCVGVVGSSTDTAKPTTTAPSNGVVTPQPTQPSMVTNCNKFHWIAKGVTCQQVISYQKISLADFVKWNPSVLSDCSGMWAEVQVCVGVIGSTPTTLATTTTTAGNGVSTPLPTQPGMVTNCAKFHWVAKGVTCNQIYSFQKITLEQFVSYNPTVKSDCSGMQAEVQVCVGLIAGTTPTTTRPPTTTAPGNGVSTPQPTQPGMVTNCAKFHWVAKGVTCNQIYSFQKITLEQFVSFNPTVKSDCTGMQAEVNVCVGLIGGNPTPTQTGNGIATPTPIQPGMVSNCKKFHWIAQGVTCQQVISFQKITLADFVKWNTGVGSDCRTMWAETNVCVGV,glycan array binding signal (z-score),[1],-0.691
same,glycan array binding signal (z-score),[2],-0.772
same,glycan array binding signal (z-score),[3],-1.91
same,glycan array binding signal (z-score),[4],2.67
same,glycan array binding signal (z-score),[5],2.13
same,glycan array binding signal (z-score),[6],-0.492
same,glycan array binding signal (z-score),[7],0.254
same,glycan array binding signal (z-score),[8],3.25
same,glycan array binding signal (z-score),[9],0.512
same,glycan array binding signal (z-score),[10],1.94
same,glycan array binding signal (z-score),[11],0.38
same,glycan array binding signal (z-score),[12],0.721
same,glycan array binding signal (z-score),[13],-0.68
same,glycan array binding signal (z-score),[14],1.04
same,glycan array binding signal (z-score),[15],-0.317
same,glycan array binding signal (z-score),[16],3.04
same,glycan array binding signal (z-score),[17],0.386
same,glycan array binding signal (z-score),[18],-1.58
same,glycan array binding signal (z-score),[19],2.86
same,glycan array binding signal (z-score),[20],-0.186
same,glycan array binding signal (z-score),[21],-0.618
same,glycan array binding signal (z-score),[22],1.63
same,glycan array binding signal (z-score),[23],-0.885
same,glycan array binding signal (z-score),[24],0.592
same,glycan array binding signal (z-score),[25],-0.393
same,glycan array binding signal (z-score),[26],2.56
same,glycan array binding signal (z-score),[27],4.04
same,glycan array binding signal (z-score),[28],0.198
same,glycan array binding signal (z-score),[29],0.706
same,glycan array binding signal (z-score),[30],-1.23
ClecSol-Fc (Cryptosporidium parvum) (protein) CPEGWISNGEKTRCFKLVTFDRPRTFSHGFKACNDLGGTEVETRRRNGSKETNEYPVTLASVYKLSDEEAIRRTLVEQGDIHKTANGCFVGLRKYAFFRYPPGWYWIDSGSPVSVRDSEINWTSSYNASWLLRFKFPFEKCGFFDIGGLGRRPCWLIDSELSCAVCGTVAYDSGGLNPNKYSELIKQTDEIISKEPKLDLPGYNNLNCTDAWENNLSVGLCQNVSNILDSAWSSYQSSLNFPSINFNWKEDSTNEGGDQVYHNSYLDLPRYKQKKTFYWDQDPGTIPALSDEMKLIGLSAQPTYHPLDRSSSGSFESDSTESGRANEERNDTLEEMIYKQSSDSIEDILVPVTKPIFSDYSSIGRNSGVEEVYSSNVSTISSKGVVFPNTTTSSDNDFTKNNPANSSKHTSTSTTTNTTTTTTRTTTTTTTTTTTTTTTTTTTTETTTTKKSTTATKNTTTT,glycan array binding signal (z-score),[31],-0.117
same,glycan array binding signal (z-score),[32],0.693
same,glycan array binding signal (z-score),[33],-0.079
same,glycan array binding signal (z-score),[34],0.18
same,glycan array binding signal (z-score),[35],0.074
same,glycan array binding signal (z-score),[36],5.31
same,glycan array binding signal (z-score),[37],-0.101
same,glycan array binding signal (z-score),[38],-0.123
same,glycan array binding signal (z-score),[39],-0.229
same,glycan array binding signal (z-score),[40],-0.11
same,glycan array binding signal (z-score),[41],-0.101
same,glycan array binding signal (z-score),[42],0.005
same,glycan array binding signal (z-score),[43],-0.172
same,glycan array binding signal (z-score),[44],-0.216
same,glycan array binding signal (z-score),[45],-0.03
same,glycan array binding signal (z-score),[46],0.518
same,glycan array binding signal (z-score),[47],-0.003
same,glycan array binding signal (z-score),[48],-0.119
